In PubChem BioAssay (Tox21):
Several values for one entry are separate records, joined by “and”; a condition that tells them apart may be missing. Identical values can stand only once. Inconclusive results are not listed. Activity calls are given as the source filed them. Unless noted, calls follow the shape of the dose curve; as a rule, active = well fitted curve in the direction sought with a large enough effect in the repeat runs; inconclusive = weak or mixed curves; inactive = no such curve, though single readings can be large; an effect the other way counts as inactive or inconclusive.

assay: qHTS assay to identify small molecule agonists of the estrogen related receptor (ERR) signaling pathway from Tox21 library (AID 1224849; calls by dose curve; also: nearly all actives have a fitted effect of over 15% in size); settings: ERR reporter cell line, ONE-Glo luciferase, 18 h; at 92.4 µM (top of the series) unless noted
Procedure, shortened: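 Tox21 compounds tested for ERR agonism in an NTP reporter cell line: 18 h treatment at 37 C, then ONE-Glo luminescence.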
% is scaled to controls: 0 for no effect and ±100 for the full control effect.

Structure (SMILES) | activity change, positive = activation
COC(=O)C1=C(C)NC(COC(N)=O)=C(C(=O)OC(C)C)C1c1cccc(Cl)c1Cl (centres undefined) | -36.5% [at 42.5 µM] (inactive)
CCCCOC(=O)CCCCCCCC(=O)OCCCC | 2.99% (inactive)
CCN(CC)c1ccc(C(=C2C=CC(=[N+](CC)CC)C=C2)c2cc(S(=O)(=O)O)ccc2S(=O)(=O)[O-])cc1 | -45.9% [at 42.5 µM] (inactive)
CCCCCCCCCCCCCCCCCCOS(=O)(=O)O | -38.9% (inactive)
CCC(C)(C)CC | -6.86% (inactive)
CCOC(=O)NCCOc1ccc(Oc2ccccc2)cc1 | -42.2% (inactive)
O=[N+]([O-])c1ccc(NCCO)c(OCCO)c1 | -14.5% (inactive)
O=C(O)c1nc(Cl)c(Cl)c(Cl)c1Cl | 0.56% (inactive)
CCCCCCCCCCCCCCOS(=O)(=O)O | -17.5% (inactive)
CCCCCCCC#N | 2.85% (inactive)
CCCCCCCCCCCCN1CCCCCC1=O | -23.3% (inactive)
O=C(Nc1ccccc1)c1ccccc1O | -30.7% (inactive)
CCC(C)O (centres undefined) | 0.0918% (inactive)
O=[N+]([O-])c1cccc(S(=O)(=O)O)c1 | -46% (inactive)
CCNc1cc(O)ccc1C | -8.23% (inactive)
Nc1cc(C(=O)O)c(O)c(S(=O)(=O)O)c1 | 7.51% (inactive)
C=C1C(=C/C=C2\CCC[C@]3(C)[C@@H]([C@H](C)/C=C/[C@@H](O)C4CC4)CC[C@@H]23)C[C@@H](O)C[C@@H]1O | -57.7% [at 42.5 µM] (inactive)

assay: qHTS RealTime-Glo MT Cell Viability Assay in HepG2 cells - 24 hour (AID 1224867); settings: RealTime-Glo luminescence; series mostly up to 76.8 µM; activity change, negative = cytotoxicity: at the top concentration; also: nearly all actives have a fitted effect of over 50% in size; also: potency is read from the fitted curve at half-maximal effect
Procedure, shortened: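 qHTS, HepG2, 600 cells/well, RealTime-Glo (NanoLuc + prosubstrate) added with cells; 5 h preincubation; DMSO compound addition; 37 C; luminescence at 0/8/16/24/32/40 h.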

Structure (SMILES) | activity change, negative = cytotoxicity | Potency
Brc1c2ccccc2cc2ccccc12 | -6.32% (inactive) | 
C[C@H](CCC(=O)O)[C@H]1CC[C@H]2[C@@H]3CC[C@@H]4C[C@H](O)CC[C@]4(C)[C@H]3C[C@H](O)[C@]12C | 1.3% (inactive) | 
COC(=O)C1=C(C)NC(COC(N)=O)=C(C(=O)OC(C)C)C1c1cccc(Cl)c1Cl (centres undefined) |  | 23.9 µM (active)
CCCCOC(=O)CCCCCCCC(=O)OCCCC | 1.07% (inactive) | 
CCN(CC)c1ccc(C(=C2C=CC(=[N+](CC)CC)C=C2)c2cc(S(=O)(=O)O)ccc2S(=O)(=O)[O-])cc1 | 2.35% [at 35.3 µM] (inactive) | 
CCCCCCCCCCCCCCCCCCOS(=O)(=O)O | -6.91% (inactive) | 
CCC(C)(C)CC | -5.22% (inactive) | 
CCOC(=O)NCCOc1ccc(Oc2ccccc2)cc1 | -18.8% (inactive) | 
O=[N+]([O-])c1ccc(NCCO)c(OCCO)c1 | -14.8% (inactive) | 
CN1CCN(C(c2ccccc2)c2ccccc2)CC1 | 2.78% [at 35.3 µM] (inactive) | 
O=C(O)c1nc(Cl)c(Cl)c(Cl)c1Cl | 5.91% (inactive) | 
CCCNCC(O)COc1ccccc1C(=O)CCc1ccccc1 (centres undefined) | -18.4% [at 35.3 µM] (inactive) | 
O=C1C(O)=C(O)C(=O)C(O)=C1O | -1.18% [at 35.3 µM] (inactive) | 
C/C(=C(\CCOP(=O)(O)O)SC(=O)c1ccccc1)N(C=O)Cc1cnc(C)nc1N | 1.32% [at 6.97 µM] (inactive) | 
CC(=O)c1ccc2c(c1)N(CCCN(C)C)c1ccccc1S2 | -9.89% [at 35.3 µM] (inactive) | 
C/C=C(/C(=C/C)c1ccc(OC(C)=O)cc1)c1ccc(OC(C)=O)cc1 | 0.0729% [at 35.3 µM] (inactive) | 
NCC(=O)CCC(=O)O | 2.08% [at 35.3 µM] (inactive) | 
CCCCCCCC#N | -1.41% (inactive) | 
CCCCCCCCCCCCN1CCCCCC1=O | -11.8% (inactive) | 
O=C(Nc1ccccc1)c1ccccc1O | -18.8% (inactive) | 
CCC(C)O (centres undefined) | -1.57% (inactive) | 
O=[N+]([O-])c1cccc(S(=O)(=O)O)c1 | -17.1% (inactive) | 
CN(C)CCN(Cc1ccccc1)c1ccccn1 | -12.5% [at 35.3 µM] (inactive) | 
CCNc1cc(O)ccc1C | -2.12% (inactive) | 
C#CCN(C)CCCOc1ccc(Cl)cc1Cl | -10.7% [at 35.3 µM] (inactive) | 
Nc1cc(C(=O)O)c(O)c(S(=O)(=O)O)c1 | 2.59% (inactive) | 
C=C1C(=C/C=C2\CCC[C@]3(C)[C@@H]([C@H](C)/C=C/[C@@H](O)C4CC4)CC[C@@H]23)C[C@@H](O)C[C@@H]1O | -11% [at 35.3 µM] (inactive) | 

assay: qHTS RealTime-Glo MT Cell Viability Assay in HEK293 cells - 32 hour (AID 1224868); settings: RealTime-Glo luminescence; series mostly up to 76.8 µM; activity change, negative = cytotoxic: at the top concentration; also: nearly all actives have a fitted effect of over 50% in size; also: potency is read from the fitted curve at half-maximal effect; as to activity change, negative = cytotoxic: top concentration of the series differs between compounds
Procedure, shortened: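 Assay medium contained NanoLuc luciferase plus cell-permeant prosubstrate, added with HEK293 cells at 600 cells/well. After 5 h at 37 C/5% CO2 compounds were added; plates stayed at 37 C for 40 h with serial luminescence reads.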

Structure (SMILES) | Potency | activity change, negative = cytotoxic
COC(=O)C1=C(C)NC(COC(N)=O)=C(C(=O)OC(C)C)C1c1cccc(Cl)c1Cl (centres undefined) | 26.8 µM (active) | 
CCCCOC(=O)CCCCCCCC(=O)OCCCC |  | 3.5% (inactive)
CCN(CC)c1ccc(C(=C2C=CC(=[N+](CC)CC)C=C2)c2cc(S(=O)(=O)O)ccc2S(=O)(=O)[O-])cc1 |  | -1.01% [at 35.3 µM] (inactive)
C#C[C@]1(O)CC[C@H]2[C@@H]3CCc4cc(OC5CCCC5)ccc4[C@H]3CC[C@@]21C | 23.9 µM (active) | 
CCC(C)(C)CC |  | -7.21% (inactive)
CCOC(=O)NCCOc1ccc(Oc2ccccc2)cc1 | 21.9 µM (active) | 
O=[N+]([O-])c1ccc(NCCO)c(OCCO)c1 |  | -12.7% (inactive)
CN1CCN(C(c2ccccc2)c2ccccc2)CC1 |  | 0.337% [at 35.3 µM] (inactive)
O=C(O)C1(C(=O)O)CCC1.[NH2-].[NH2-].[Pt+2] |  | -1.76% [at 35.3 µM] (inactive)
CCCCCCCCCCCCCCOS(=O)(=O)O |  | -16.9% (inactive)
CCCNCC(O)COc1ccccc1C(=O)CCc1ccccc1 (centres undefined) | 2.39 µM (active) | 
O=C1C(O)=C(O)C(=O)C(O)=C1O |  | -9.56% [at 35.3 µM] (inactive)
C/C(=C(\CCOP(=O)(O)O)SC(=O)c1ccccc1)N(C=O)Cc1cnc(C)nc1N |  | 2.89% [at 6.97 µM] (inactive)
C=CC(=O)OCCOCCOCCOCCOC(=O)C=C | 34.8 µM (active) and 24.3 µM (active) | 
C/C=C(/C(=C/C)c1ccc(OC(C)=O)cc1)c1ccc(OC(C)=O)cc1 |  | -16.6% [at 35.3 µM] (inactive)
O=C(Cl)c1cc(C(=O)Cl)cc(C(=O)Cl)c1 | 49 µM (active) | 
NCC(=O)CCC(=O)O |  | 9.09% [at 35.3 µM] (inactive)
CCCCCCCC#N |  | -3.61% (inactive)
CCC(C)O (centres undefined) |  | 9.78% (inactive)
O=[N+]([O-])c1cccc(S(=O)(=O)O)c1 | 22.2 µM (active) | 
CN(C)CCN(Cc1ccccc1)c1ccccn1 |  | -26.2% [at 35.3 µM] (inactive)
CCNc1cc(O)ccc1C |  | 11.1% (inactive)
C#CCN(C)CCCOc1ccc(Cl)cc1Cl |  | -25.2% [at 35.3 µM] (inactive)
Nc1cc(C(=O)O)c(O)c(S(=O)(=O)O)c1 |  | 10.2% (inactive)
C=C1C(=C/C=C2\CCC[C@]3(C)[C@@H]([C@H](C)/C=C/[C@@H](O)C4CC4)CC[C@@H]23)C[C@@H](O)C[C@@H]1O | 16.9 µM (active) | 
